PubChem BioAssay (NCI)
Compounds without any hit were thinned out: in the full panel of roughly 83,000, 20% have a hit.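 Cell lines were cultured in 96-well plates, exposed to a single compound concentration, and assessed for percent growth 48 hours later.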 The source made the active and inactive calls.

tested on: NCI-H23 lung; assay: NCI-60 one-dose screen, 48 h (100 = growth as untreated, 0 = no growth, -100 = all killed); conditions: 10 µM unless noted
Description: Growth inhibition of the NCI-H23 human Non-Small Cell Lung tumor cell line is measured as a screen for anti-cancer activity. Cells are grown in 96 well plates and exposed to the test compound for 48 hours. Compounds are tested at a single concentration, which is 10^-5 M for most compounds. The reported endpoint is percent growth (GI% or GIPRCNT), where numbers from 0 - 100% represent growth inhibition, and numbers from -100% - 0 represent cell death. For example, a value of 40 represents 60% growth inhibition. A value of 0 means no net growth occurred over the course of the experiment. A value of -40 indicates 40% of cells at the beginning of the experiment died by the end of the experiment. A value of -100 means all cells are dead at the end of the experiment.
NCI-60 Human Tumor Cell Lines Screen was performed using the standard one-dose NCI protocol, which is described in more detail at https://dtp.cancer.gov/discovery_development/nci-60/default.htm.
Compounds with GIPRCNT values below 10 were considered active. Activity score was based on GIPRCNT using the following formula: […]
Score is 0 for GIPRCNT values of 100 or above, 50 for GIPRCNT values of 0, and 100 for GIPRCNT values of -100.

SMILES | growth
CCN1CCN(C(=O)[C@]23CCC(C)(C)C[C@H]2C2=CC[C@@H]4[C@@]5(C)CC/C(=N/O)C(C)(C)[C@@H]5CC[C@@]4(C)[C@]2(C)CC3)CC1 | 69.7% (inactive)
CC1(C)C(=O)CC[C@]2(C)[C@H]3C(=O)C=C4[C@@H]5C[C@@](C)(C(=O)NCCNCCN)CC[C@]5(C)CC[C@@]4(C)[C@]3(C)CC[C@@H]12 | 98.4% (inactive)
O=C1CCC/C=C\C[C@H]2C=C(Cl)C(=O)/C2=C/C[C@H](CCCCC(F)(F)F)OC(=O)CCC/C=C\C[C@H]2C=C(Cl)C(=O)/C2=C/C[C@H](CCCCC(F)(F)F)O1 | -35.2% [7.5 µM] (active)
C/C(=N\Nc1cc(C)c2ccccc2n1)c1ccccn1 | 14% (inactive)
C=C(C)[C@@H]1CC[C@]2(/C=N/Nc3ccncc3)CC[C@]3(C)[C@H](CC[C@@H]4[C@@]5(C)CCCNC(C)(C)[C@@H]5CC[C@]43C)[C@@H]12 | 85.9% (inactive)
CCc1nnc(NC(=O)c2ccoc2COc2ccccc2)s1 | 57.9% (inactive)
CCC(=O)c1c(C)[nH]c(C)c1C | 94% (inactive)
Cc1cc2nc3c4cc(Cl)ccc4n(CCN(C)C)c3nc2cc1C | 10.7% (inactive)
O=C(CI)Nc1ccc(O)c2ccccc12 | -7.45% (active)
CCC1C(=O)COC1=O (stereo not given) | 95.7% (inactive)
N#Cc1c(-c2ccco2)nc2c(c(-c3ccccc3)nn2-c2ccccc2)c1-c1ccc(O)cc1 | 99.7% (inactive)
CC(C)(C)c1cc(-n2c(-c3ccc(Cl)cc3)nc3cc(C(=O)Nc4ccc(Cl)cc4)ccc32)n[nH]1 | 32.8% (inactive)
O=C(O)c1cccc2c1-c1ccc(Cl)cc1C2 | 106% (inactive)
N#Cc1c(-c2ccc(O)cc2)c2c(N)nn(-c3ccccc3)c2[nH]c1=O | 98.9% (inactive)
Nc1nc2c(c(=O)[nH]1)C(c1ccc3c(c1)OCO3)C=C(C(=O)O)N2 (stereo not given) | 109% (inactive)
Brc1ccc2c(c1)c(-c1nc(-c3c[nH]c4ncccc34)cs1)cn2CCCN1CCCCC1 | 22.4% (inactive)
COc1cc2c3c(c4c5ccccc5[nH]c4c2c(OC)c1OC)C(=O)N(O)C3=O | 54.9% (inactive)
COc1ccc2[nH]cc(-c3nc(-c4c[nH]c5ncccc45)cs3)c2c1 | 48.3% (inactive)
Fc1ccc2nc(-c3cc(-c4ccc5c(c4)OCO5)n[nH]3)[nH]c2c1 | 64% (inactive)
Brc1ccc(Cn2nnnc2-c2ccn(-c3ccccc3)n2)cc1 | 62.3% (inactive)

SMILES | growth
COc1ccc(NC(=O)c2ccoc2COc2ccccc2)cc1 | 95.7% (inactive)
Cn1c(=O)c2c(ncn2CCC(=O)Nc2ccc(F)cc2)n(C)c1=O | 100% (inactive)
C=C(C)[C@@H]1CC[C@]2(C(=O)N3CCN(C)CC3)CC[C@]3(C)[C@H](CC[C@@H]4[C@@]5(C)C/C(=C/c6ccc(C(F)(F)F)cc6)C(=O)C(C)(C)[C@@H]5CC[C@]43C)[C@@H]12 | 99.2% (inactive)
COC(=O)CNc1nc(N(C)O)nc(N(C)O)n1 | 48.7% (inactive)
C=C(C)[C@@H]1CC[C@]2(C)[C@H](CC=C3[C@@H]4CC(C)(C)CC[C@]4(C=O)CC[C@]32C)[C@@]1(C)CCCN | 86.4% (inactive)
CC(C)(C)n1cc(-c2ccnc(NCCCNS(=O)(=O)c3ccc(Cl)cc3)c2)c(-c2cccc(F)c2)n1 | 70.9% (inactive)
Cc1ccc2[nH]cc(-c3nc(-c4cn(C)c5ncccc45)cs3)c2c1 | 74.7% (inactive)
Cc1cc(Cl)c2c(N(C)C)cccc2n1 | 96% (inactive)
C#Cc1cc2c(N)c(C(=O)c3cc(OC)c(OC)c(OC)c3)[nH]c2cc1OC | 43.1% (inactive)
O=C1C(Cl)=C(Nc2ccc(S(=O)(=O)c3ccc(NC4=C(Cl)C(=O)c5ccccc5C4=O)cc3)cc2)C(=O)c2ccccc21 | -12.9% (active)
C#CCC(C)(O)/C=C/C1=C(C)CCCC1(C)C (stereo not given) | 94.5% (inactive)
CN1CCN(CCOc2ccc(-c3cnc4c(-c5cccc(F)c5)cnn4c3)cc2)CC1 | 62.6% (inactive)
Nc1c2c(nc3ccc(Cl)cc13)CC(c1ccccc1)CC2=O (stereo not given) | 58.6% (inactive)
N#CC1c2ccccc2-c2ccccc2N1C(=O)c1ccccc1 (stereo not given) | 22.6% (inactive)
COc1ccc(-c2cc(=O)oc3ccc(Cl)cc23)cc1F | 18.1% (inactive)
O=c1c(CNc2ccc(S(=O)(=O)Nc3nccs3)cc2)coc2ccccc12 | 110% (inactive)
O=C1c2cc3c(cc2-c2c1c1ccc(Cl)cc1c(=O)n2C[C@H](O)[C@@H](O)[C@H](O)CO)OCO3 | -18% (active)
O=C(/C=C/c1cccc2ccccc12)Nc1ncc(Cc2ccccc2)s1 | 22.1% (inactive)
c1ccc2c(-c3nc(-c4c[nH]c5ncccc45)cs3)c[nH]c2c1 | 97.5% (inactive)
COc1ccc(-c2nc3c(c(C)nn3-c3ccc(F)cc3)c(=O)[nH]2)cc1 | 83.3% (inactive)
